91 molecules from PubChem BioAssay AID540333 (Southern Research Specialized Biocontainment Screening …, 2011) can be followed below.

Each structure is given as a SMILES string. In all, about 10,000 compounds went through this assay and about 320 (3.2%) were called active. Rule as the data show it: active = CPE inhibition mostly above about 9.1% (no sharp cut-off); inactive = mostly below about 7.2%. Only a selection was taken, and actives are over-represented in it overall.

This assay is described as follows: Dengue virus cytopathic effect inhibitors, cell-based, CPE readout, HTS (AID 540333). Conditions: Dengue virus CPE inhibition in host cells, at 20 µM; hits give high values.
As for `O=C1C=C(c2ccccc2)C[C@@H](c2ccc3c(c2)OCO3)C1`, the CPE inhibition was 0.36% (inactive).
The same measure for `O=[N+]([O-])c1ccc(N2CCOCC2)cc1SCc1ccco1`: 0.08% (inactive); for `Cc1ccc(S(=O)(=O)c2c(C(=O)c3ccccc3)cnc3cc4c(cc23)OCCO4)cc1`: 13.2% (active); for `CCOC(=O)/C=C/C(=O)OCC(=O)NC(c1ccccc1)c1ccccc1`: 0.285% (inactive).
The same measure for `CON1C(=O)C(=O)N(OC)C2CCCCCC21` (stereo unspecified): 0.76% (inactive).
The same measure for `CC(C)(C)NC(=O)c1ccc2c(c1)C1C3CCC(C3)C1C(c1ccccc1)N2` (stereo unspecified): 15.9% (active); for `COc1ccc(C2=NN(C(=O)/C=C/c3ccccc3)C(c3ccccc3)C2)c(OC(C)=O)c1` (stereo unspecified): 8.13% (inactive); for `CC(C)OC(=O)c1c(NC(=O)CCC(=O)O)sc2c1CCCCC2`: “inactive”.
As to `O=C(NC(=S)Nc1nc2c(s1)CCCC2)c1ccc(C(=O)c2ccccc2)cc1`, the CPE inhibition was 11.3% (active).
With `CCCCn1[nH]c(-c2ccccc2)cc1=O` the entry was “inactive”.
On to `CCC1Nc2ncnc(N3CCOCC3)c2N(Cc2ccc(Cl)cc2)C1=O` (stereo unspecified), for which the CPE inhibition was 0.26% (inactive).
With `O=C1C2C(c3ccccc3)=NN(c3ccccc3)C2C(=O)N1c1ccccc1` (stereo unspecified) the entry was “inactive”; with `CCCS(=O)(=O)Nc1c(OC)ccc2c1c(C(=O)OCC)c(C)n2C`, “inactive”; with `CC(C)(C)NC(=O)COC(=O)c1ccccc1Nc1ccc(SC(F)F)cc1`, 16.6% (active).
With `NS(=O)(=O)c1ccc(CCNC(=O)c2cc(-c3ccccc3)nc3ccccc23)cc1` the entry was “inactive”; with `COc1ccccc1NC(c1cccnc1)c1ccc2cccnc2c1O` (stereo unspecified), 0.795% (inactive); with `COc1cc2c(cc1OC)C(C)N(C(=O)c1ccc(Br)o1)CC2` (stereo unspecified), “inactive”.
With `CCn1c(SCC(=O)N/N=C/c2c[nH]c3ccccc23)nnc1-c1ccc(Cl)cc1` the figure was 1.47% (inactive); with `Cc1ccc(-c2csc(NC(=S)NC(=O)c3cc4ccccc4o3)n2)cc1`, 1.54% (inactive).
Turning to `Cc1ccc(Cn2c(SCC(=O)N3CC(=O)Nc4ccccc43)nc3ccccc3c2=O)cc1`, the CPE inhibition was 22.3% (active).
Take `C/C(=N\Nc1nc(Cl)c(Cl)cc1Cl)c1ccc(S(=O)(=O)NCc2ccco2)cc1`: the CPE inhibition is 8.5% (active).
For `COC(=O)Cc1ccc2sc(-c3ccccc3)nc2c1`, the CPE inhibition entry was “inactive”.
Consider `O=C1NC(c2ccc(-c3ccccc3[N+](=O)[O-])o2)C(C(=O)c2ccc(Cl)cc2)C(O)(C(F)(F)F)N1` (stereo unspecified), for which the CPE inhibition is 30.5% (active).
With `CC(NC(=O)COC(=O)[C@@H]1CCCN1S(=O)(=O)c1ccccc1F)C12CC3CC(CC(C3)C1)C2` (stereo partly specified) the entry was “inactive”; with `Cc1cccc(NC(=S)N(Cc2cccs2)Cc2cc3cc(C)cc(C)c3[nH]c2=O)c1`, 3.13% (inactive).
The same measure for `Cc1ccc(NC(=O)C(OC(=O)c2cc(C)oc2C)c2ccccc2)cc1` (stereo unspecified): 18.4% (active).
The same measure for `O=C1CN(C(=O)COC(=O)/C=C/c2ccc(OC(F)F)cc2)c2ccccc2N1`: “inactive”; for `O=C1C2C(c3ccccc3)(C(=O)N1c1ccc(Cl)cc1)C2(c1ccccc1)c1ccccc1` (stereo unspecified): 1.7% (inactive).
`COc1cc(/C=C2/C(=O)NN(c3cccc(F)c3)C2=O)ccc1OC(=O)c1ccco1`: the CPE inhibition is 3.78% (inactive).
On to `CC(C)c1ccc(NC(=O)COc2ccc(F)cc2C(=O)c2cnn(-c3ccccc3)c2)cc1`, for which the CPE inhibition was 1.51% (inactive).
With `CCN(CC)S(=O)(=O)c1cccc(NC(=O)CCSc2ccc(Cl)cc2)c1` the figure was 11% (active); with `CC(C)C(=O)NC(=S)Nc1sc2c(c1C(N)=O)CCCC2`, “inactive”; with `COC(=O)[C@@]12CCCCN1[C@H](c1ccc(-c3ccccc3)cc1)[C@H]1C(=O)N(C)C(=O)[C@H]12`, 3.82% (inactive).
With `O=C(COC(=O)C12CC3CC(CC(C3)C1)C2)Nc1ccc([N+](=O)[O-])cc1Cl` the figure was 1.98% (inactive).
Consider `Nc1c(C(=O)c2ccc(Cl)cc2)sc2nc3c(cc12)CCC3`, for which the CPE inhibition was 7.59% (inactive).
On to `O=C(NCCc1nc2ccccc2[nH]1)/C(=C/c1ccc2c(c1)OCO2)NC(=O)c1ccccc1`, for which the CPE inhibition entry was “inactive”.
With `O=C(Nc1cccc2nsnc12)c1cccnc1Cl` the entry was “inactive”.
With `COc1ccc(C2CC(c3ccccc3OC(C)=O)=NN2C(=O)/C=C/c2ccccc2)cc1` (stereo unspecified), the CPE inhibition is 7.79% (active).
For `COc1cc(/C=C/C(=O)N(Cc2ccccc2)c2ccccn2)cc(OC)c1OC`, the CPE inhibition entry was “inactive”.
With `c1ccc2sc(Nc3nc4cc5c(cc4s3)OCO5)nc2c1` the figure was 0.275% (inactive); with `O=C(CNC(c1ccccc1)c1ccccc1)Nc1ccccc1-c1ccccc1`, 25.7% (active); with `Cc1ccc(NC(=O)CCC(=O)NNS(=O)(=O)c2ccccc2)cc1C`, “inactive”.
On to `CCOC(=O)[C@H]1[C@H]2COc3ccccc3[C@@H]2N2C(=O)c3cc(Cl)ccc3NC(=O)[C@@]12C`, for which the CPE inhibition is 4.61% (inactive).
The same measure for `O=C(COC(=O)C12CC3CC(CC(C3)C1)C2)Nc1nc2c(F)c(F)c(F)cc2s1`: 13.5% (active); for `COc1cccc(NC(=S)NCCN2CCOCC2)c1`: “inactive”; for `CCN(Cc1ccccc1)C(=O)C1CCN(C/C(C)=C/c2ccccc2)CC1`: “inactive”.
With `CC(=O)N1N=C(c2ccc(Br)cc2)CC1c1cn(C)c2ccccc12` (stereo unspecified), the CPE inhibition is 16% (active).
With `Cc1ccc2[nH]c(=O)c(CN(Cc3cccs3)C(=S)NCC3CCCO3)cc2c1` (stereo unspecified) the figure was 0.245% (inactive); with `O=C(NC1CCCC1)C(c1ccncc1)N(Cc1ccccc1)C(=O)c1ccc(-c2ccccc2)[nH]1` (stereo unspecified), 3.1% (inactive); with `CCOC(=O)N1CCN(C(=O)c2ccc(-n3c(C)ccc3C)cc2)CC1`, 0.68% (inactive).
With `Cc1ccc(S(=O)(=O)Nc2ccc(NC(=O)Nc3ccc(F)cc3F)cc2)cc1` the figure was 10.3% (inactive); with `CCOC(=O)c1c(-c2ccc(F)cc2)csc1NC(=O)CCN1C(=O)c2ccccc2C1=O`, 1.4% (inactive); with `O=S(=O)(NCCCc1ccccc1)c1cccc2nsnc12`, 0.135% (inactive).
Consider `O=C(COC(=O)c1ccccc1Nc1ccccc1)Nc1ccccc1`, for which the CPE inhibition is 1.4% (inactive).
The same measure for `CC[C@@]12C(=O)N(c3ccccc3)C(=O)N1[C@H](c1ccc(Br)cc1)[C@@H]1C(=O)N(C(C)(C)C)C(=O)[C@@H]12`: 5.79% (inactive); for `CCNC(=O)c1cc(Cl)ccc1OC`: 0.845% (inactive).
With `Fc1ccc(NC(=S)N2CCCC2)cc1Cl` the figure was 0.335% (inactive); with `Cc1ccc(NC(=O)CCNC(=O)c2ccccc2Cl)cc1S(=O)(=O)N(C)C`, 0.01% (inactive); with `CCOc1ccc(C(=O)Nc2ccc(-c3nc4ccccc4[nH]3)cc2)cc1[N+](=O)[O-]`, 8.47% (active).
The same measure for `O=C(CCl)N(c1ccccc1)C1CCS(=O)(=O)C1` (stereo unspecified): “inactive”.
As for `CC1CCN(C(=O)CCc2ccc(Oc3cc([N+](=O)[O-])cc([N+](=O)[O-])c3)cc2)CC1`, the CPE inhibition was 6.92% (inactive).
With `CCCc1nnc(NC(=O)CCC(=O)N2CCN(C3c4ccccc4-c4ccccc43)CC2)s1` the entry was “inactive”; with `Cc1ccc([N+](=O)[O-])cc1S(=O)(=O)NCCc1c(C)[nH]c2ccccc12`, 1.95% (inactive).
The same measure for `Cc1ccc(S(=O)(=O)Nc2ccc(-c3nnc(SCc4ccccc4Cl)o3)cc2)cc1`: 17.2% (active).
For the molecule `O=C(Nc1cccc(Cl)c1)c1ccc(Cn2cc(Cl)cn2)cc1`, the CPE inhibition entry was “inactive”.
With `CCCc1cc(=O)[nH]c(SCC(=O)N2CCN(S(=O)(=O)c3ccc4ccccc4c3)CC2)n1`, the CPE inhibition entry was “inactive”.
The same measure for `CC(C)(C)NC(=O)C(c1c[nH]c2ccccc12)N(C(=O)Cn1nnc(-c2ccc(Cl)cc2)n1)c1ccccc1F` (stereo unspecified): 17.2% (active); for `CCC(OCC(O)CN1CCN(CCN2C(=O)c3cccc4cccc(c34)C2=O)CC1)c1ccccc1` (stereo unspecified): “inactive”.
With `CCOC(=O)C1=NNC2(c3ccc(Cl)cc3)C(=O)N(c3ccc(C)cc3)C(=O)C12` (stereo unspecified) the entry was “inactive”; with `Cc1nn(Cc2ccc(C(=O)N3N=C(C(F)F)CC3(O)C(F)F)o2)c(C)c1[N+](=O)[O-]` (stereo unspecified), 0.095% (inactive).
The same measure for `CCOC(=O)/C=C(/C)N1N=C(c2ccc(OC)cc2)CC1c1cccc([N+](=O)[O-])c1` (stereo unspecified): 0.895% (inactive).
`COc1ccc(CCN=C(N)NS(=O)(=O)c2ccc3ccccc3c2)cc1`: the CPE inhibition entry was “inactive”.
The same measure for `S=C(c1ccc(-c2ccccc2Cl)o1)N1CCCCC1`: 2.92% (inactive); for `COC(=O)CN1C(c2ccc(OC)cc2)=Nc2ccc(Cl)cc2C1c1ccccc1` (stereo unspecified): 7.85% (inactive).
The same measure for `CCCCC(=O)Nc1cccc(NC(=S)NC(=O)Cc2ccccc2)c1`: 0.515% (inactive).
Turning to `COc1ccc(N=Cc2cc3c(cc2O)OC(N)=C(C#N)C3c2ccccc2)cc1` (stereo unspecified), the CPE inhibition was 13.1% (active).
Take `O=S(=O)(Nc1ccc(N=Nc2ccc(O)c3ccccc23)cc1)c1ccccc1`: the CPE inhibition is 10.4% (active).
The same measure for `CCCCN(C)C(=S)Nc1ccc(Oc2ccccc2)cc1`: 3.21% (inactive); for `COc1ccc(NC(=O)/C=C/c2ccccc2[N+](=O)[O-])c(OC)c1`: 0.44% (inactive); for `Cc1cc(C(=O)COc2ccc(C#N)cc2)c(C)n1-c1ccc2c(c1)OCO2`: 9.11% (inactive).
With `CCNC(=S)N1CCN(CC(=O)Nc2ccc(Br)cc2)CC1` the figure was 2.06% (inactive); with `O=C(COC(=O)c1cccc(NS(=O)(=O)c2ccc(F)c(F)c2)c1)NC(=O)NC1CCCCC1`, 3.8% (inactive); with `CCOCC(O)CNc1ccccc1` (stereo unspecified), “inactive”.
The same measure for `CC(C)COP(=O)(c1ccc(N(C)C)cc1)C(Nc1ccccc1)c1ccccc1` (stereo unspecified): 29.1% (active); for `COc1ccc(NCc2ccccc2[N+](=O)[O-])cc1OC`: 1.54% (inactive); for `CC(=O)NC(Cc1ccccc1)C(=O)OCC(=O)c1ccc(Br)cc1` (stereo unspecified): “inactive”.
As to `Cc1cccc(NC(=S)N2CCCCC2)c1`, the CPE inhibition is 0.28% (inactive).
With `CCC(=O)NC(=S)Nc1ccc(NC(=O)COc2ccccc2)cc1`, the CPE inhibition entry was “inactive”.
As to `COC(=O)c1c(NC(=O)CN2CCC3(O)CCCCC3C2c2ccccc2OC)sc(C)c1C` (stereo unspecified), the CPE inhibition is 2.39% (inactive).
With `COc1cc(OC)cc(-c2c(-c3ccc(F)cc3)c3cc(-c4cnc(OC)nc4)ccc3n2C)c1` the figure was 2.91% (inactive).
As to `CC(C)c1ccccc1NC1=CC(=O)CC(C)(C)C1`, the CPE inhibition is 1.06% (inactive).
